According to PubChem BioAssay AID1345085 (National Center for Advancing Translational Sciences (NCATS), 2018):
Results filed as inconclusive are left out. Values without a mark were called inactive. Active and inactive are the calls of the source. The call rests on the fitted dose curve; in most records, active means well fitted cell-killing curve with a large enough effect; inconclusive means small, poorly fitted or top-dose-only effect, or effect the other way; inactive means no such curve, though single readings can be large or run the other way.
Further: nearly all actives have a fitted effect of over 55% in size.
On the % scale 0 is the no-effect control and ±100 the full control effect; potency means the concentration at half of the fitted maximal effect.

The molecules below were run on CAOV3 (assay: Confirmatory qHTS for gynecologic anti-cancer compounds from libraries of approved drugs and bioactive compounds). Conditions: gynecologic cancer cell panel viability, ATPlite luminescence, 48 h; series mostly up to 57.6 µM; activity change, negative = viability loss: at the top concentration.
Outline: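 Cells (1,000/well) were plated, left 16 h at 37 C/5% CO2, then given compound at 11 concentrations (1:3) from 57.5 uM to 0.977 nM for 48 h. ATPlite luminescence after 15 min at room temperature gave IC50 values.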
In the case of `COc1cc(-c2nn(C3CCC(N4CCN(C(C)=O)CC4)CC3)c3ncnc(N)c23)ccc1NC(=O)c1cc2ccccc2n1C` (centres undefined), the Potency is reported as 30.6 µM (active). With `COc1cc2c(NC3CCN(C(C)C)CC3)nc(C3CCCCC3)nc2cc1OCCCN1CCCC1` the Potency was 8.63 µM (active). With `OCc1ccc(-c2ccc(-c3ccc(CO)s3)o2)s1` the Potency was 0.668 µM (active). `CCCCc1nc2cc(/C=C/C(=O)NO)ccc2n1CCN(CC)CC` was tested, and the Potency was 4.85 µM (active). With `Cc1cc(Nc2cc(N3CCN(C)CC3)nc(/C=C/c3ccccc3)n2)n[nH]1` the Potency was 7.69 µM (active). For `O=C1N(c2ccccc2)c2ccccc2C1(Cc1ccncc1)Cc1ccncc1`, the “activity change, negative = viability loss” value was 12.6%. For `Nc1ccccc1NC(=O)c1ccc(CNc2nccc(-c3cccnc3)n2)cc1`, the Potency was 2.73 µM (active). With `CNC(=O)c1ccccc1Nc1nc(Nc2ccc(N3CCOCC3)cc2OC)ncc1Cl` the Potency was 1.37 µM (active). `Nc1ccn([C@@H]2O[C@H](CO)[C@@H](O)C2(F)F)c(=O)n1` was tested, and the Potency was 0.217 µM (active). `COc1cc(N2CCC(N)CC2)ccc1Nc1ncc(Cl)c(-c2c[nH]c3ccccc23)n1` was tested, and the Potency was 3.43 µM (active). In the case of `CC(C)C[C@H](NC(=O)[C@@H](NC(=O)c1cccc(-c2ccccc2)n1)[C@@H](C)O)B(O)O`, the Potency is reported as 0.172 µM (active). `CCN[C@H]1C[C@H](C)S(=O)(=O)c2sc(S(N)(=O)=O)cc21` was tested, and the “activity change, negative = viability loss” value was 9.03%. For `COc1cc(N2CCC(N3CCN(C)CC3)CC2)ccc1Nc1ncnc(Nc2ccccc2S(=O)(=O)C(C)C)n1`, the Potency was 15.3 µM (active). `C[C@@H](Oc1cc(-c2cnn(C3CCNCC3)c2)cnc1N)c1c(Cl)ccc(F)c1Cl` was tested, and the Potency was 17.2 µM (active).
